Measured values as given in the supplement of paper PMC12350171.
Where a name gives a salt, the structure may show the parent alone. Unmarked numbers belong to inactive results.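 The calls were made as follows: active = AUC significantly below DMSO controls by Student t-fit with adjusted P under 0.01; inactive = not significantly reduced.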

Test system: Haemophilus parainfluenzae
Assay: growth AUC normalised to DMSO control (fraction of control); higher = less growth inhibition, active = hit call of the paper
Conditions: 20 µM
Outline: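 For the AUC endpoint, growth curves were integrated by the trapezoidal rule up to the exponential-to-stationary transition and normalised to DMSO controls on the same plate. The curves came from OD578 readings taken hourly for 24 h, in three biological replicates. Pathogens had been passaged anaerobically twice and inoculated at an OD578 of 0.01 into pre-reduced mGAM plates carrying 20 μM compound and 1% DMSO, sealed with breathable membranes. Medium for Haemophilus parainfluenzae also contained hemin and NAD.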

Structure (SMILES) | growth AUC normalised to DMSO control
CN1CCc2cccc3c2[C@H]1Cc1ccc(O)c(O)c1-3 [R(-) Apomorphine hydrochloride hemihydrate] | 1.05
O=c1[nH]c(=O)n([C@H]2C[C@H](O)[C@@H](CO)O2)cc1C(F)(F)F [Trifluridine] | 1.08
CC(C)(O/N=C(\C(=O)N[C@@H]1C(=O)N2C(C(=O)[O-])=C(C[n+]3ccccc3)CS[C@H]12)c1csc(N)n1)C(=O)O [Ceftazidime pentahydrate] | 0.079 (active)
Cc1ccc(/C(=C\CN2CCCC2)c2ccccn2)cc1 [Triprolidine hydrochloride] | 0.961
CC(=O)OCC(=O)[C@@]1(O)CC[C@H]2[C@@H]3CCC4=CC(=O)CC[C@]4(C)[C@H]3[C@@H](O)C[C@@]21C [Cortisol acetate] | 1.02
COc1ccc(-c2cc(=O)c3c(O)cc(O[C@@H]4O[C@H](CO[C@@H]5O[C@@H](C)[C@H](O)[C@@H](O)[C@H]5O)[C@@H](O)[C@H](O)[C@H]4O)cc3o2)cc1O [Diosmin] | 0.784
CCOc1ccc2ccccc2c1C(=O)N[C@@H]1C(=O)N2[C@@H]1SC(C)(C)[C@@H]2C(=O)O [Nafcillin sodium salt monohydrate] | 0.899
CCCCCN(CCCCC)C(=O)C(CCC(=O)O)NC(=O)c1ccc(Cl)c(Cl)c1 (stereo unspecified) [Lorglumide sodium salt] | 0.982
C[C@@H](O)[C@H]1C(=O)N2C(C(=O)O)=C(SCCNC=N)C[C@H]12 [Imipenem] | 1.01
CO[C@H]1/C=C/O[C@@]2(C)Oc3c(C)c(O)c4c(O)c(c(/C=N/N5CCN(C6CCCC6)CC5)c(O)c4c3C2=O)NC(=O)/C(C)=C\C=C\[C@H](C)[C@H](O)[C@@H](C)[C@@H](O)[C@@H](C)[C@H](OC(C)=O)[C@@H]1C [Rifapentine] | 0.0302 (active)
CCOC(=O)c1ccc(N)cc1 [Benzocaine] | 1.02
CC(NCCC(c1ccccc1)c1ccccc1)c1ccccc1 (stereo unspecified) [Fendiline hydrochloride] | 0.986
COC(=O)Nc1nc2cc(C(=O)c3ccccc3)ccc2[nH]1 [Mebendazole] | 0.983
Nc1nnc(-c2cccc(Cl)c2Cl)c(N)n1 [Lamotrigine] | 1.01
CCCCOC(=O)c1ccc(O)cc1 [Butylparaben] | 0.97
O=C(O[C@@H]1C[C@@H]2C[C@H]3C[C@H](C1)N2CC3=O)c1c[nH]c2ccccc12 [Dolasetron mesilate] | 1.06

Structure (SMILES) | growth AUC normalised to DMSO control
Nc1ccn([C@H]2CC[C@@H](CO)O2)c(=O)n1 [Zalcitabine] | 1.06
CCCCC(C)(O)C/C=C/[C@H]1[C@H](O)CC(=O)[C@@H]1CCCCCCC(=O)OC (mixture of isomers) [Misoprostol] | 1.02
CC[C@H](C)C(=O)O[C@H]1CCC=C2C=C[C@H](C)[C@H](CC[C@@H]3C[C@@H](O)CC(=O)O3)[C@H]21 [Mevastatin] | 0.978
C[C@H](CCC(=O)O)[C@H]1CC[C@H]2[C@@H]3[C@@H](O)C[C@@H]4C[C@H](O)CC[C@]4(C)[C@H]3CC[C@]12C [Urosiol] | 1.01
NCCCC[C@H](N[C@@H](CCc1ccccc1)C(=O)O)C(=O)N1CCC[C@H]1C(=O)O [Lisinopril] | 0.992
Nc1ccc(S(N)(=O)=O)cc1 [Sulfanilamide] | 0.997
CCCCc1oc2ccccc2c1C(=O)c1cc(I)c(OCCN(CC)CC)c(I)c1 [Amiodarone hydrochloride] | 0.96
O=C(O)c1cn(C2CC2)c2cc(N3CCNCC3)c(F)cc2c1=O [Ciprofloxacin hydrochloride monohydrate] | 0.0495 (active)
CCOc1nc2cccc(C(=O)O)c2n1Cc1ccc(-c2ccccc2-c2nnn[nH]2)cc1 [Candesartan] | 1.05
CN(C)CCCN1c2ccccc2CCc2ccccc21 [Imipramine hydrochloride] | 0.923
Nc1nc2ccc(OC(F)(F)F)cc2s1 [Riluzole hydrochloride] | 1.01
C1CCC(C(CC2CCCCN2)C2CCCCC2)CC1 (stereo unspecified) [Perhexiline maleate] | 0.977
NC(=O)N1c2ccccc2C=Cc2ccccc21 [Carbamazepine] | 0.989
CC(C)(C)NC[C@H](O)COc1ccccc1C1CCCC1 [Penbutolol sulfate] | 1.02
C[C@]1(Cn2ccnn2)[C@H](C(=O)O)N2C(=O)C[C@H]2S1(=O)=O [Tazobactam] | 1.02
